Bead autofluor – compound fluorescence in toxin protease inhibitor counterscreen | compound autofluorescence counterscreen, microsphere flow cytometry; stronger effect = higher value | fluorescence intensity (test concentration not listed) | 360,000 tested, 3.1% active | AID 624483; in the data active = fluorescence intensity above about 16000; inconclusive = no clear call, values can overlap the other calls
BoNT-A LC inh2 – BoNT/A light chain protease inhibitors, primary screen, biochemical, flow cytometry, MLPCN library | AID 588499, 2011 | inhibition, % at 10 µM | multiplex microsphere protease substrate cleavage | 360,000 tested, 0.17% active; note: plate controls were buffer without enzyme for full effect and enzyme alone for no effect
BoNT-F LC inh – BoNT/F light chain protease inhibitors, primary screen, biochemical, flow cytometry, MLPCN library; Botulinum neurotoxin type F light chain protease (Clostridium botulinum); Multiplex microsphere protease cleavage assay; inhibition, % at 10 µM; 360,000 tested, 0.22% active; in the data active = inhibition above about 35%, passing the limit was not always enough; inconclusive = no clear call, values can overlap the other calls; note: plate controls were buffer without enzyme for full effect and enzyme alone for no effect
MazEF act – activators of E. coli MazEF toxin-antitoxin RNase, primary screen, biochemical, fluorescence, uHTS. Endoribonuclease toxin MazF (Escherichia coli (strain K12)), P0AE70. FAM/BHQ RNA-DNA oligo cleavage fluorescence, 5 h. activation, % at 20 µM. 350,000 tested, 0.32% active; in the data active = activation above about 50%
Target sequence (P0AE70 whole entry, looked up): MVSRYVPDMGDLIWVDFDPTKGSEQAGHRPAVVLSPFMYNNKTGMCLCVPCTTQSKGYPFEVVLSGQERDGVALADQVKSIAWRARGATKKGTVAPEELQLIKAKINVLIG
Anthrax LF inh2 – Bacillus anthracis LF protease inhibitors, primary screen, biochemical, multiplex microsphere, MLPCN library; AID 588501, 2011; multiplex microsphere protease cleavage assay; inhibition, % at 10 µM; 360,000 tested, 0.12% active; note: plate controls were buffer without enzyme for full effect and enzyme alone for no effect
VHR inh abs – VHR1 phosphatase inhibitors, primary screen, biochemical, absorbance, uHTS | inhibition, % at 13.3 µM | 290,000 tested, 0.52% active | recombinant VHR phosphatase, pNPP absorbance | Dual specificity protein phosphatase 3 (Homo sapiens), P51452; in the data active = inhibition above about 50%
Target sequence (P51452 whole entry, looked up): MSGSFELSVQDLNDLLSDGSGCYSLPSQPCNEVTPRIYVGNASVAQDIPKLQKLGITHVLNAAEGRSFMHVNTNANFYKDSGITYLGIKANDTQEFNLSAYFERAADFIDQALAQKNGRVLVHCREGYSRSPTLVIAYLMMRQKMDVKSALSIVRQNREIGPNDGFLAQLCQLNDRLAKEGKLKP
Numbers without * were called inactive; ? = inconclusive; . = not tested or not shown. Rows were chosen to be rich in hits. Some 4% of all compounds tested hit in one or more screens of this group. Cut-off read from the data, not from the text of the source, unless noted: active = inhibition above about 30%; inconclusive = no clear call, values can overlap the other calls; inactive = below that.

SMILES | Bead autofluor | BoNT-A LC inh2 | BoNT-F LC inh | MazEF act | Anthrax LF inh2 | VHR inh abs
O=C(Nc1nc(-c2ccccc2Cl)cs1)c1cccnc1 | 20683* | -0.1 | 1.1 | 19.9 | 0.0 | -8.0
Cc1ccc2nc(/C(C#N)=C\c3ccc([N+](=O)[O-])o3)[nH]c2c1 | 13703 | 1.6 | 7.2 | 9.7 | 1.4 | 23.5
CCc1nnc(NC(=O)CCC(=O)N2CCN(Cc3ccc(C)cc3C)CC2)s1 | 5331 | 2.3 | 1.9 | 3.4 | -0.4 | 55.6*
COc1ccc(NC(=O)c2cncc(Br)c2)c(S(=O)(=O)N2CCOCC2)c1 | 2851 | 1.0 | -2.6 | 3.9 | -1.0 | 10.0
CCOC(=O)N1CCN(C(=O)COc2ccc(S(=O)(=O)Nc3ccc(OCC)cc3)cc2)CC1 | 17078* | ? | -6.3 | 1.4 | -8.5 | -0.9
Cc1c(NC(=O)/C=C/c2cccs2)c(=O)n(-c2ccccc2)n1C | 22938* | -0.2 | -1.4 | 2.9 | -0.2 | 23.7
CC(=O)c1cnc2cc(-c3ccc(C)cc3)nn2c1C | 9330 | 0.7 | 0.3 | 3.1 | -2.6 | 35.2
COc1ccc(S(=O)(=O)N(C)CC(=O)NCCN2CCOCC2)cc1 | 2873 | 1.2 | 13.1 | 4.1 | 3.1 | -41.4
COc1cccc(C2C(C(C)=O)=C(C)Nc3ncnn32)c1 (stereo not given) | 3951 | -1.3 | 17.9 | 8.3 | -5.8 | 20.6
CO/N=C/c1ccc(N2CCN(C(=O)c3ccc(C)cc3)CC2)c([N+](=O)[O-])c1 | 24171* | -3.6 | -4.3 | 2.1 | -4.6 | 24.6
COc1ccc(NC(=O)C(NC(=O)OC(C)(C)C)C(C)OCc2ccccc2)cc1 (stereo not given) | 21191* | ? | -7.5 | -9.4 | 0.4 | 17.4
C=CCN1C(=O)CSc2ccc(C(=O)NC(C)c3ccccc3)cc21 (stereo not given) | 5719 | -0.8 | -1.6 | 19.9 | 0.8 | -5.9
Cn1c(/C=N/c2nc3ccccc3[nH]2)nc2ccccc21 | 8693 | -2.9 | -15.0 | -4.1 | -2.6 | 12.1
O=C(c1ccc([N+](=O)[O-])cc1)N(C1=NCCCCS1)c1ccccc1 | 9252 | -0.5 | 0.5 | 0.3 | -11.5 | 22.9
O=C(Nc1cccnc1)c1cccc(-c2cc3ccccc3oc2=O)c1 | 2188 | -0.4 | 2.4 | -83.1 | -0.2 | 2.0
CCOc1ccc(NC(=O)CSc2nnc(C34CC5CC(CC(C5)C3)C4)n2C)cc1 | 17197* | -1.8 | 0.3 | -2.8 | -1.4 | 22.3
Cc1ccnc(NC(=O)c2sc3cc(Cl)ccc3c2Cl)c1 | 2121 | 0.1 | -2.9 | -83.9 | 1.1 | 13.6
CCOC(=O)C1=c2s/c(=C\c3ccncc3)c(=O)n2C(N)=C(C(=O)OC)C1c1ccncc1 (stereo not given) | 4918 | -0.8 | -5.6 | 8.2 | -4.7 | 18.1
Cc1noc(C)c1CN(C(=S)NC(C)C)c1ccccc1 | 2129 | 0.4 | -2.8 | -0.2 | 0.2 | 21.2
c1ccc(-n2nnnc2SCc2ccccn2)cc1 | 8801 | 0.1 | -0.9 | -5.2 | 11.2 | -14.7
O=C(CSc1nnc2ccc(-c3ccccc3)nn12)NCC1CCCO1 (stereo not given) | 5238 | -0.2 | 5.1 | 9.1 | 0.1 | -12.0
Cn1c(-c2ccc(C=O)s2)nc2c3ccccc3c3ccccc3c21 | 2883 | 79.3* | 39.7* | -411.9 | 48.2* | 12.5
CCOC(=O)CC(=O)CSc1ccc2nnc(-c3ccc(C)cc3)n2n1 | 22080* | 1.9 | 3.9 | 3.6 | -7.2 | 17.9
CCOc1cccc(OCCCCN2CCOCC2)c1 | 2461 | -0.1 | -0.3 | -2.8 | 0.9 | 5.0
Cn1nc(C(=O)OCC(=O)NCCc2ccccc2)c2ccccc2c1=O | 4456 | -2.2 | -5.6 | -1.3 | -1.6 | -9.1
SMILES | Bead autofluor | BoNT-A LC inh2 | BoNT-F LC inh | MazEF act | Anthrax LF inh2 | VHR inh abs
CCOc1cc(S(=O)(=O)Nc2ncn[nH]2)ccc1Br | 5789 | 0.2 | 6.0 | -5.0 | -3.6 | 23.6
COC(=O)C1C2CC3c4[nH]c5cc(OC)ccc5c4CCN3CC2CC(O)C1OC (stereo not given) | 5345 | 1.7 | -8.4 | -6.5 | -2.5 | .
O=C(Cn1c(C(F)(F)F)nc2ccccc21)c1ccccc1 | 12188 | -0.1 | 4.6 | -7.0 | -2.4 | 0.2
O=C(CCCNS(=O)(=O)c1cccc2nsnc12)N1CCCCC1 | 4308 | -0.1 | -12.7 | -14.4 | -1.2 | 13.7
COc1ccc(CNc2nc3ccccc3s2)cc1OC | 3646 | 0.6 | 2.3 | -0.6 | -14.3 | 8.8
COC(=O)CCC(=O)NNC(=O)c1cccc(Cl)c1 | 25239* | -6.4 | -7.0 | 0.2 | -2.2 | 26.1
CCOC(=O)Cc1csc(NC(=O)c2ccco2)n1 | 20219* | 1.1 | -0.2 | 2.2 | -6.3 | -9.5
CCOC(=O)N1CCN(C(=O)COc2ccc(Br)cc2Cl)CC1 | 20543* | ? | -2.5 | -3.5 | -1.0 | -4.4
CCOCCCNc1nc2c(-c3ccccc3)nnn2c2ccccc12 | 5663 | -0.4 | 2.9 | 12.2 | 7.0 | 3.9
COc1ccc(CCNC(=O)c2ccc3c(c2)S(=O)(=O)N=C2CCCCCN23)cc1OC | 3922 | 0.0 | -0.2 | -4.9 | 2.8 | .
Cc1ccc(-n2nnnc2SCC(=O)c2c(N)n(C3CC3)c(=O)[nH]c2=O)cc1C | 4369 | 3.9 | 11.6 | 56.7* | -1.4 | .
O=c1c(CN2CCN(Cc3ccccc3)CC2)coc2ccc(Cl)cc12 | 19830* | 8.8 | 7.6 | -0.1 | -10.7 | 6.0
CC(C)OC(=O)c1ccc(N2CCN(c3ccc(F)cc3)CC2)nc1 | 3898 | -2.5 | 3.8 | -3.4 | 8.2 | .
COc1ccccc1CN=c1c([N+](=O)[O-])nn(-c2ccc3c(c2)OCCO3)n1O | 2792 | -0.2 | -8.4 | 10.5 | 0.7 | -3.8
CCC(=O)NC(c1ccc([N+](=O)[O-])cc1)c1c(O)ccc2ccccc12 (stereo not given) | 24260* | ? | -5.3 | 3.1 | -2.9 | -7.3
Cc1c(/C=N/NC(=O)c2cc(=O)[nH]c(=O)[nH]2)c2ccccn2c1C(=O)c1ccccc1 | 19024* | 3.3 | 4.8 | 4.4 | 0.7 | 14.6
O=C(Cn1cnc2ccccc2c1=O)NCCC(=O)N1CCN(c2ccccc2)CC1 | 22618* | ? | 1.9 | 4.3 | -4.6 | -4.0
O=C(NCc1cccs1)c1cc(-c2ccccc2)on1 | 6656 | -0.8 | -12.1 | -3.5 | -3.2 | 7.2
CC(=O)n1cc(C=C2C(=O)NC(=O)NC2=O)c2ccccc21 | 6327 | -2.4 | -8.6 | 2.6 | -2.7 | -19.8
CC(=O)c1ccc(N2CCN(C(=O)c3ccc4c(=O)n(-c5ccccc5)c(=O)[nH]c4c3)CC2)cc1 | 22374* | 1.5 | 1.4 | 7.0 | -1.1 | 13.2
